In PubChem BioAssay (NCATS):
Results filed as inconclusive are left out. Entries that show only a call come without a potency. Active and inactive are the calls of the source. Calls come from the whole dose curve; as a rule, active = well fitted cell-killing curve with a large enough effect; inconclusive = small, poorly fitted or top-dose-only effect; inactive = flat fitted curve, though single readings scatter.

experiment: Cell Viability - LYMP2-002 (AID 977); conditions: LYMP2-002 lymphoblastoid cell viability, qHTS; series mostly up to 92.2 µM;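 note: compound exposure lasted 24 h at 37 °C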
Text: NIH Chemical Genomics Center [NCGC]
NIH Molecular Libraries Screening Centers Network [MLSCN]
National Institutes of Environmental Health Sciences [NIEHS]
National Toxicology Program [NTP]
We have developed a 1536-well cell-based assay for quantitative high throughput screening (qHTS) against a number of cell lines to determine in vitro cytotoxicity of small molecules. This particular assay uses a human lymphoblastoid cell line (LYMP2-002) purchased from Coriell Institute for Medical Research.
NCGC Assay Protocol Summary:
The CellTiter-Glo luminescent cell viability assay (Promega) is a homogeneous method to measure the number of viable cells in culture. The end point readout of this assay is based on quantitation of intracellular ATP, an indicator of metabolic activity, using the luciferase reaction. Luciferase catalyzes the oxidation of beetle Luciferin to oxyluciferin and light in the presence of ATP. The luminescent signal is proportional to amount of ATP present.
Using the CellTiter-Glo luminescent cell viability assay, the amount of cellular ATP was measured in the lymphoblastoid cell line with complete culture medium following compound treatment for 24 hours. The assay was performed in opaque white Kalypsys 1536-well plates. In the screen, tetraoctylammonium bromide was used as positive control. Library compounds were measured for their ability to cause acute toxicity in the cell line, as reflected by a decrease in intracellular ATP levels, in a concentration-dependent manner. […] AC50 values were determined from concentration-response data modeled with the standard Hill equation.
qHTS protocol for CellTiter Glo lymphoblastoid cellular assay
[Step] [Parameter] [Value] [Description]
1. Reagent; 5 uL; 2500 lymphoblastoid cells/well
2. Time; 5 hr; 37 C incubation
4. Controls; 23 nL; Tetraoctylammonium bromide 6.4pM to 92 uM
5. Time; 24 hr; 37 C incubation
6. Reagent; 5 uL; CellTiter Glo reagent
7. Time; 30 min; Room Temperature
8. Detection; Luminescence; Viewlux plate reader
Keywords: cell viability, cytotoxicity, lymphoblastoid cell line, luminescence, NTPHTS, NTPHTS_NCGC, NIEHS, DSSTox, MLSMR, MLSCN, NIH Roadmap, qHTS, NCGC
Potency is the fitted concentration of half-maximal effect.

| Compound | Potency |
| --- | --- |
| C=CCCC#N | inactive |
| ClC(Cl)(Cl)C(Cl)(Cl)Cl | inactive |
| CCOC(=O)C1OC1(C)c1ccccc1 (stereo not given) | inactive |
| Oc1c(Cl)cccc1Cl | inactive |
| CC(C)Br | inactive |
| ClCCOCCCl | inactive |
| OCC(Cl)CCl (stereo not given) | inactive |
| O=c1ccc(=O)[nH][nH]1 | inactive |
| O=[N+]([O-])c1cccc(CCl)c1 | inactive |
| OCCBr | inactive |
| Cl/C=C/Cl | inactive |
| O=C(Cc1ccccc1)OCc1ccccc1 | inactive |
| CCOC(=O)CC(SP(=O)(OC)OC)C(=O)OCC (stereo not given) | inactive |
| Clc1ccc(C(Cl)(Cl)Cl)cc1Cl | inactive |
| Cc1ccc2c(C)cccc2c1 | inactive |
| CC(C)(COCC1CO1)COCC1CO1 (stereo not given) | inactive |
| Nc1cc(Cl)cc(C(=O)O)c1Cl | inactive |
| COC(=O)c1ccccc1N | inactive |
| CCCCC(CC)COC(=O)c1ccc(C(=O)OCC(CC)CCCC)c(C(=O)OCC(CC)CCCC)c1 (stereo not given) | inactive |
| CN=C=O | inactive |

| Compound | Potency |
| --- | --- |
| Nc1ncc([N+](=O)[O-])s1 | inactive |
| Oc1ccc(Cl)c(Cl)c1Cl | inactive |
| FC(Cl)(Cl)Cl | inactive |
| Cc1ccc([N+](=O)[O-])cc1 | inactive |
| CCCCCCCCCCCCCl | inactive |
| O=[N+]([O-])/C=C/c1ccccc1 | 39.8 µM (active) |
| C=CCCl | inactive |
| CC12CC1(C)C(=O)N(c1cc(Cl)cc(Cl)c1)C2=O (stereo not given) | inactive |
| c1ccc2c(c1)CCNC2 | inactive |
| Nc1cc(Cl)ccc1Cl | inactive |
| N#CCBr | inactive |
| c1ccc(C2CO2)cc1 (stereo not given) | inactive |
| Cc1ccc(N)c(C)c1 | inactive |
| CC(C)OC(=O)Cc1ccccc1 | inactive |
| S=C1NCCN1 | inactive |
| Nc1ccc([N+](=O)[O-])cc1[N+](=O)[O-] | inactive |
| CCC#N | inactive |
| CCCCCc1cc(O)cc(O)c1 | inactive |
| CN(C)C(=O)Nc1cccc(C(F)(F)F)c1 | inactive |
| CN1CSC(=S)N(C)C1 | 31.6 µM (active) |
